Experimental data from PMC7862700, “An all-to-all approach to the identification of sequence-specific readers for epigenetic DNA modifications on cytosine”.

Columns and labels:
Assay in all cases: DAPPL (digital affinity profiling via proximity ligation, sequencing); 10 mM Tris-HCl pH 7.5, 50 mM NaCl, 1 mM DTT, 4% glycerol, room temperature, 30 min; GST-TFs on glutathione beads, 16-mer random dsDNA library, 0.1% formaldehyde crosslink after washing; high values mean tight binding
Conditions in all cases: protein: recombinant; tags: N-terminal GST; dsDNA, one strand shown
FLI1 = target: T1, FLI1 (Homo sapiens, UniProt Q01543 1-452)
T1 sequence: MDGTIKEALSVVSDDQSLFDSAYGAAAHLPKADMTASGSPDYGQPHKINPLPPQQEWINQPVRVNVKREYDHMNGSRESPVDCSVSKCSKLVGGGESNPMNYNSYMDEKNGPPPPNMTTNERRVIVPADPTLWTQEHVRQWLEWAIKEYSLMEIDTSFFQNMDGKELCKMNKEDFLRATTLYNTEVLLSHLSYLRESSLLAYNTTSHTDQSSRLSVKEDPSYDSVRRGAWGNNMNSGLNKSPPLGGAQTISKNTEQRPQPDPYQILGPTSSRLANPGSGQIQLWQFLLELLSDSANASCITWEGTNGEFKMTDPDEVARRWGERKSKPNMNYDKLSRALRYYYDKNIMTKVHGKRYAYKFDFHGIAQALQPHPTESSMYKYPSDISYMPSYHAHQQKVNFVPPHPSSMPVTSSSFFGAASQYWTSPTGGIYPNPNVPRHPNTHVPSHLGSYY
Outline: (§1)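 Pools were built from human transcription factors expressed in yeast as GST fusions, captured on glutathione beads and DNA-barcoded, along with a tag-only sample. Incubation with 200 nmole of a 16-mer random double-stranded DNA library lasted 30 min at room temperature in Tris/NaCl/DTT/glycerol buffer, and was followed by washing, 0.1% formaldehyde crosslinking, proximity ligation, PCR amplification and Illumina NextSeq500 sequencing. Binding signal is the quotient of each hexamer's read frequency for a factor and its frequency for the tag-only sample.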

ELK1 = target: T2, ELK1 (Homo sapiens, UniProt P19419 1-428)
T2 sequence: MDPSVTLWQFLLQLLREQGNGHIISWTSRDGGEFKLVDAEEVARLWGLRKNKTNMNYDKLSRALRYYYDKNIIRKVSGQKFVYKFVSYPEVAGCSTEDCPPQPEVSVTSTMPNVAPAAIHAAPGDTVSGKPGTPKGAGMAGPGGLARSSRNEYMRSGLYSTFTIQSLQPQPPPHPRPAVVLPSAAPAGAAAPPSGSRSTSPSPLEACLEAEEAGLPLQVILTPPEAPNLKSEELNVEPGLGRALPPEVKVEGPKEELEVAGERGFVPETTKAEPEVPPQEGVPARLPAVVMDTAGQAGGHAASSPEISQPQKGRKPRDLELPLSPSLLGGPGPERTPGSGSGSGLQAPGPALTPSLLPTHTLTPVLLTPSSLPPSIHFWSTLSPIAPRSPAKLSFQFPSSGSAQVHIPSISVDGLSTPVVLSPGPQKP
Outline: as §1

GABPA = target: T3, GABPA (Homo sapiens, UniProt Q06546 1-454)
T3 sequence: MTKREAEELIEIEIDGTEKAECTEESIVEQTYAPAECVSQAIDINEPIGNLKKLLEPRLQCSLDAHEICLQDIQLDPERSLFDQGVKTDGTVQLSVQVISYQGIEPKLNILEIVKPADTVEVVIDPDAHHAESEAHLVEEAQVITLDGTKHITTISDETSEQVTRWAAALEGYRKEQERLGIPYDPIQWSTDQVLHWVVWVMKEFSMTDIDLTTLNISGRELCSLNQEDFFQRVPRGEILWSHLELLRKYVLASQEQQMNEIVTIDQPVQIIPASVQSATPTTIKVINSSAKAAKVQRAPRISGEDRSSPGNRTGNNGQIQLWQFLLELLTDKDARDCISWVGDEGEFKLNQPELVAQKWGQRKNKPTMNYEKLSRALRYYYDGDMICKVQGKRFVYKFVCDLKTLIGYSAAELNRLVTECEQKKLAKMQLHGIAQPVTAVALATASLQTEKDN
Outline: as §1

ERG = target: T4, ERG (Homo sapiens, UniProt P11308 1-479)
T4 sequence: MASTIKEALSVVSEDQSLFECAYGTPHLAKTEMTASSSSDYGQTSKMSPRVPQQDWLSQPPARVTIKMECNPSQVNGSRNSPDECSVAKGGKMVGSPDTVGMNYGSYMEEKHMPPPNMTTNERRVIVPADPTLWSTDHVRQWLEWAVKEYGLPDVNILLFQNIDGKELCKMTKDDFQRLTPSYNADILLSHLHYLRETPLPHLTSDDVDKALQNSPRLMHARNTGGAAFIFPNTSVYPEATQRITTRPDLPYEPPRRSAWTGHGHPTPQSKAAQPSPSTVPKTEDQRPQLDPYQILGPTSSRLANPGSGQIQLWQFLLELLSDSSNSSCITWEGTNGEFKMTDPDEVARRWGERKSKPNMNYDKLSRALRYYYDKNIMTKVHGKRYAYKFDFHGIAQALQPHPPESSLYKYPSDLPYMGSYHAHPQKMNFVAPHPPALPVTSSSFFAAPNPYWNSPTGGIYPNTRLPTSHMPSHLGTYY
Outline: as §1

ELF1 = ELF1 (Homo sapiens, UniProt P32519 1-619)
ELF1, sequence (P32519 whole entry): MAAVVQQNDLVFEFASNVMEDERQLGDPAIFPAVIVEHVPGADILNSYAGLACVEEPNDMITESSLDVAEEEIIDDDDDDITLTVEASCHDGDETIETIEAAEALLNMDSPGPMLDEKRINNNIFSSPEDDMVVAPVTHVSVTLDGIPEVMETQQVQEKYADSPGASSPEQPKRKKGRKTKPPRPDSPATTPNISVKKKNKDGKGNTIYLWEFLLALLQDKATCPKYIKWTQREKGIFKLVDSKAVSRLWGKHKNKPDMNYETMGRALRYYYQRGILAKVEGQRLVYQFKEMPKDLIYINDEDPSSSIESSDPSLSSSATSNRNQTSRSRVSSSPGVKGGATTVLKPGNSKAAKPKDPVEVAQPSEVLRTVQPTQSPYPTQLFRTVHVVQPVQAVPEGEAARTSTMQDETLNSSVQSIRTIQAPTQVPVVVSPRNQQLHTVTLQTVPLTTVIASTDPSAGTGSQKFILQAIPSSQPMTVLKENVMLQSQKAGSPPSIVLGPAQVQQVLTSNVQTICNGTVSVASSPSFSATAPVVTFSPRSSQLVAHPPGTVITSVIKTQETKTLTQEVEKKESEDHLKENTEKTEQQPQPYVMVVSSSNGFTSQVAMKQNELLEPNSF
Outline: as §1

EHF = target: T5, EHF (Homo sapiens, UniProt Q9NZC4 1-300)
T5 sequence: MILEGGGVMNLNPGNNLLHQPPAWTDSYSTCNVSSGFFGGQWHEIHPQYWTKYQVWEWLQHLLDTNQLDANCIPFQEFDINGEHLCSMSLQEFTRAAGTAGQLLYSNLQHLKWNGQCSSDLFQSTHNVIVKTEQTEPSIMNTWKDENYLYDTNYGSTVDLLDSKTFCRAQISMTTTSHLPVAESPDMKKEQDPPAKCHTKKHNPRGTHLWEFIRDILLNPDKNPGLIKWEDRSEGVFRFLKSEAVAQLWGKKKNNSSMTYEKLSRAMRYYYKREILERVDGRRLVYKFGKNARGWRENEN
Outline: as §1

SPI1 = SPI1 (Homo sapiens, UniProt P17947 1-270)
Outline: as §1

SPIB = SPIB (Homo sapiens, UniProt Q01892 1-262)
SPIB, sequence (Q01892 whole entry): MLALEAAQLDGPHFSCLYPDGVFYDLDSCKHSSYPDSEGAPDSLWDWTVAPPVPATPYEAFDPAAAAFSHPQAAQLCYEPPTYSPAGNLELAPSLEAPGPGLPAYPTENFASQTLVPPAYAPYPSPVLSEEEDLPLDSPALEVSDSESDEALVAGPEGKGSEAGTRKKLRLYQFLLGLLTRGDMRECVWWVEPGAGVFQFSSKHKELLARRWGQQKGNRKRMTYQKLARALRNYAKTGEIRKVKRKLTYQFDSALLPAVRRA
Outline: as §1

ELK3 = target: T6, ELK3 (Homo sapiens, UniProt P41970 1-407)
T6 sequence: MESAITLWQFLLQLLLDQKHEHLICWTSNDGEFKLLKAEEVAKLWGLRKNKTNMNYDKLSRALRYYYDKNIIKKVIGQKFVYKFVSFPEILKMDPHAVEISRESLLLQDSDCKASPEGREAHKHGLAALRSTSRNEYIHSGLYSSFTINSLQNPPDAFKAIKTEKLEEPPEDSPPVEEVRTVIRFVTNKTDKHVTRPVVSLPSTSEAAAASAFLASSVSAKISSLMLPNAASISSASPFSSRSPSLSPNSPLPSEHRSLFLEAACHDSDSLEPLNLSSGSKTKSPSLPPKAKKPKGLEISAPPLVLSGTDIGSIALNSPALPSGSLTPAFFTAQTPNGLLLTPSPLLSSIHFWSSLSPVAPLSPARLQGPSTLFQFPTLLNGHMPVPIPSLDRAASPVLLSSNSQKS
Outline: as §1

| Sequence | binding signal (FLI1) | binding signal (ELK1) | binding signal (GABPA) | binding signal (ERG) | binding signal (ELF1) | binding signal (EHF) | binding signal (SPI1) | binding signal (SPIB) | binding signal (ELK3) |
| --- | --- | --- | --- | --- | --- | --- | --- | --- | --- |
| TAATTT | 1.35 fold enrichment (6-mer frequency, TF over GST control) | 1.28 fold enrichment (6-mer frequency, TF over GST control) | 1.5 fold enrichment (6-mer frequency, TF over GST control) | 1.4 fold enrichment (6-mer frequency, TF over GST control) | 1.41 fold enrichment (6-mer frequency, TF over GST control) | 1.41 fold enrichment (6-mer frequency, TF over GST control) | 1.38 fold enrichment (6-mer frequency, TF over GST control) | 1.5 fold enrichment (6-mer frequency, TF over GST control) | 1.52 fold enrichment (6-mer frequency, TF over GST control) |
| GTATAT | 1.13 fold enrichment (6-mer frequency, TF over GST control) | 1.22 fold enrichment (6-mer frequency, TF over GST control) | 1.13 fold enrichment (6-mer frequency, TF over GST control) | 1.09 fold enrichment (6-mer frequency, TF over GST control) | 1.17 fold enrichment (6-mer frequency, TF over GST control) | 1.2 fold enrichment (6-mer frequency, TF over GST control) | 1.13 fold enrichment (6-mer frequency, TF over GST control) | 1.23 fold enrichment (6-mer frequency, TF over GST control) | 1.11 fold enrichment (6-mer frequency, TF over GST control) |
| AAAACC | 1.12 fold enrichment (6-mer frequency, TF over GST control) | 1.05 fold enrichment (6-mer frequency, TF over GST control) | 1.16 fold enrichment (6-mer frequency, TF over GST control) | 1.13 fold enrichment (6-mer frequency, TF over GST control) | 1.21 fold enrichment (6-mer frequency, TF over GST control) | 1.18 fold enrichment (6-mer frequency, TF over GST control) | 1.27 fold enrichment (6-mer frequency, TF over GST control) | 1.19 fold enrichment (6-mer frequency, TF over GST control) | 1.26 fold enrichment (6-mer frequency, TF over GST control) |
| CATCTT | 1.18 fold enrichment (6-mer frequency, TF over GST control) | 1.27 fold enrichment (6-mer frequency, TF over GST control) | 1.17 fold enrichment (6-mer frequency, TF over GST control) | 1.27 fold enrichment (6-mer frequency, TF over GST control) | 1.25 fold enrichment (6-mer frequency, TF over GST control) | 1.2 fold enrichment (6-mer frequency, TF over GST control) | 1.21 fold enrichment (6-mer frequency, TF over GST control) | 1.21 fold enrichment (6-mer frequency, TF over GST control) | 1.29 fold enrichment (6-mer frequency, TF over GST control) |
| TCTCCA | 1.52 fold enrichment (6-mer frequency, TF over GST control) | 1.46 fold enrichment (6-mer frequency, TF over GST control) | 1.56 fold enrichment (6-mer frequency, TF over GST control) | 1.37 fold enrichment (6-mer frequency, TF over GST control) | 1.43 fold enrichment (6-mer frequency, TF over GST control) | 1.55 fold enrichment (6-mer frequency, TF over GST control) | 1.57 fold enrichment (6-mer frequency, TF over GST control) | 1.44 fold enrichment (6-mer frequency, TF over GST control) | 1.59 fold enrichment (6-mer frequency, TF over GST control) |
| TCTCGA | 1.35 fold enrichment (6-mer frequency, TF over GST control) | 1.34 fold enrichment (6-mer frequency, TF over GST control) | 1.42 fold enrichment (6-mer frequency, TF over GST control) | 1.38 fold enrichment (6-mer frequency, TF over GST control) | 1.41 fold enrichment (6-mer frequency, TF over GST control) | 1.37 fold enrichment (6-mer frequency, TF over GST control) | 1.36 fold enrichment (6-mer frequency, TF over GST control) | 1.43 fold enrichment (6-mer frequency, TF over GST control) | 1.31 fold enrichment (6-mer frequency, TF over GST control) |
| AGAATT | 1.21 fold enrichment (6-mer frequency, TF over GST control) | 1.15 fold enrichment (6-mer frequency, TF over GST control) | 1.11 fold enrichment (6-mer frequency, TF over GST control) | 1.17 fold enrichment (6-mer frequency, TF over GST control) | 1.15 fold enrichment (6-mer frequency, TF over GST control) | 1.18 fold enrichment (6-mer frequency, TF over GST control) | 1.22 fold enrichment (6-mer frequency, TF over GST control) | 1.16 fold enrichment (6-mer frequency, TF over GST control) | 1.28 fold enrichment (6-mer frequency, TF over GST control) |
